Values joined by “and” are separate entries in the source; they are usually repeats but may differ in a detail not shown here. Equal entries are not always repeated. Inconclusive results are not listed. Entries that show only a call come without a potency. Active and inactive are the calls of the source. Unless noted, the call rests on the fitted dose curve; in most records, active means well fitted curve in the direction sought with a large enough effect; inconclusive means small, poorly fitted or top-dose-only effect, or another doubt; inactive means no such curve, though single readings can be large; an effect the other way counts as inactive or inconclusive.
Assays:
[1] = molecular target: Cytochrome P450 2D6 (Homo sapiens) (UniProt P10635); assay: Cytochrome P450 family 2 subfamily D member 6 (CYP2D6) small molecule antagonists: luciferase biochemical (cell-free) qHTS assay (AID 1645840; active means well fitted curve in the direction sought with a large enough effect in the repeat runs; an effect the other way counts as inactive or inconclusive; further: nearly all actives have a fitted effect of over 55% in size; further: potency means the concentration at half of the fitted maximal effect)
Sequence of Cytochrome P450 2D6 (Homo sapiens) (P10635 whole entry, looked up): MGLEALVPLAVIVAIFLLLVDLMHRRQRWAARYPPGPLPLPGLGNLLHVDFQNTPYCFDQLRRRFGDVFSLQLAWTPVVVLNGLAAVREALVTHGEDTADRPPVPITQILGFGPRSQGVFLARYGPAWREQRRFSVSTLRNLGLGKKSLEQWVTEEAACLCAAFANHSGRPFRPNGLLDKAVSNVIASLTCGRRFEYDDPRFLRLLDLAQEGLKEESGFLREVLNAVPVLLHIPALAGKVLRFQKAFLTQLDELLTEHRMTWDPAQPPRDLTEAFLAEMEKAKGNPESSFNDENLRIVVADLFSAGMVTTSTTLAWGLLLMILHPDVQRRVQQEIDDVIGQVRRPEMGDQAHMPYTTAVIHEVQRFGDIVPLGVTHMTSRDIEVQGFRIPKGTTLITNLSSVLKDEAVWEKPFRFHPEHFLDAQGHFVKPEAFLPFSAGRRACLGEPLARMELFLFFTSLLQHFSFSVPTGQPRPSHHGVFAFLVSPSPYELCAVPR
In short: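 P450-Glo luminescent screen: recombinant CYP2D6 enzyme–proluciferin substrate mix preincubated with compound 10 min at room temperature, then NADPH regeneration added for 1 h at room temperature. Detection reagent added for 20 min; luciferin light read as relative luminescence units.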

[2] = Primary qHTS for inhibitors of nuclear receptor binding SET domain protein 2 (NSD2) in an isogenic RCH-ACV NSD2 p.E1099K mutant (9B) (AID 1645876); further: nearly all actives have a fitted effect of over 70% in size; further: potency means the concentration at half of the fitted maximal effect
[3] = Primary qHTS for inhibitors of nuclear receptor binding SET domain protein 2 (NSD2) in an RCH-ACV wild type WT cells (2C) (AID 1645877); further: nearly all actives have a fitted effect of over 70% in size; further: potency means the concentration at half of the fitted maximal effect
[4] = molecular target: Glutathione peroxidase 1 (Homo sapiens) (UniProt P07203); assay: Primary qHTS Assay for Inhibitors of Recombinant Selenoprotein Glutathione Peroxidase 1 (GPX1) (AID 1845191); further: nearly all actives have a fitted effect of over 65% in size
Sequence of Glutathione peroxidase 1 (Homo sapiens) (P07203 whole entry, looked up): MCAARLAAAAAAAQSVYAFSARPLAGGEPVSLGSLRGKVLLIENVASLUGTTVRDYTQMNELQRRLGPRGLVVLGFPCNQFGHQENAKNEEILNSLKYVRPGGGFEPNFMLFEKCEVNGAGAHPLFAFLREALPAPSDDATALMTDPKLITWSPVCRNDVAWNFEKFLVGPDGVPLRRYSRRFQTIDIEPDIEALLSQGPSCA
In short: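 GR-coupled assay: compounds preincubated 30 min at room temperature with GPX1, then reaction started with CHP; final 10 nM GPX1, 1 mM GSH, 0.5 mM CHP, 0.5 mM NADPH, 100 nM GR, 0.01% BSA, pH 7.5 Tris buffer. NADPH fluorescence (340/450 nm) read at 0 and 15 min.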

[5] = molecular target: Catechol O-methyltransferase (Homo sapiens) (UniProt P21964); assay: Confirmatory Screen for Target Class Profiling of Small Molecule Inhibitors of Methyltransferases (AID 1745852; calls by dose curve); details: MTase-Glo luminescence, SAH detection, recombinant enzyme; measured here: COMT max response; stronger effect = lower value
Sequence of Catechol O-methyltransferase (Homo sapiens) (P21964 whole entry, looked up): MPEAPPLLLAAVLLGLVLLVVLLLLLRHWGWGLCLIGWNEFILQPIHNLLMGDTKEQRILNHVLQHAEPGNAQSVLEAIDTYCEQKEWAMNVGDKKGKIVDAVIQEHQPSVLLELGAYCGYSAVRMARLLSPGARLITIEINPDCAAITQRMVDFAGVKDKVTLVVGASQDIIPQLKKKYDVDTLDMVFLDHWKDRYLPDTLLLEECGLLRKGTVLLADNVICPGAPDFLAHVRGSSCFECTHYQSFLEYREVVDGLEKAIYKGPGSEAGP

[6] = molecular target: Guanidinoacetate N-methyltransferase (Homo sapiens) (UniProt Q14353); assay: as above; details: activity change, negative = inhibition: at 57.3 µM (top of the series) unless noted
[7] = molecular target: Nicotinamide N-methyltransferase (Homo sapiens) (UniProt P40261); assay: as above; details: MTase-Glo luminescence, SAH detection, recombinant enzyme; measured here: NNMT max response; stronger effect = lower value
Sequence of Nicotinamide N-methyltransferase (Homo sapiens) (P40261 whole entry, looked up): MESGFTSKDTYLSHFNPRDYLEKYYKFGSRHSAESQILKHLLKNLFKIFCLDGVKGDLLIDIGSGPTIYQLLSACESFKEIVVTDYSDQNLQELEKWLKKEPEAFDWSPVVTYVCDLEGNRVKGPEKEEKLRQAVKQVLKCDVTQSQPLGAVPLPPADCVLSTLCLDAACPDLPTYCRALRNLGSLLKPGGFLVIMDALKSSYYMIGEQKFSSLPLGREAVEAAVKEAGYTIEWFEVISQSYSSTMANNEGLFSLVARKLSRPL

[8] = molecular target: Phenylethanolamine N-methyltransferase (Homo sapiens) (UniProt P11086); assay: as above; details: MTase-Glo luminescence, SAH detection, recombinant enzyme; measured here: PNMT max response; stronger effect = lower value
Sequence of Phenylethanolamine N-methyltransferase (Homo sapiens) (P11086 whole entry, looked up): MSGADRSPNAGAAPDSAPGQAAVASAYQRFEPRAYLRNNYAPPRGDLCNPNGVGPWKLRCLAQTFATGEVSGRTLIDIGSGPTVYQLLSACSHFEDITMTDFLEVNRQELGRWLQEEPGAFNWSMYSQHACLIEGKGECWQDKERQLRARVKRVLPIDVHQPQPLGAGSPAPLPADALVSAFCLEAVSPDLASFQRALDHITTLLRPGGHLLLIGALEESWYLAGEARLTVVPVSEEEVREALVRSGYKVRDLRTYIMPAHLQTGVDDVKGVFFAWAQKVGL

COc1cc2ncnc(Nc3cccc(O)c3)c2cc1OC
Potency [1]: inactive
Potency [2]: 2.9 µM (active)
Potency [3]: 3.25 µM (active)
Potency [4]: inactive

CC(C)c1cc(CNc2nc(Nc3cc(C4CC4)[nH]n3)cc(N3CCN(C)CC3)n2)on1
Potency [1]: 2.68 µM (active)
Potency [2]: 64.9 nM (active) and 525 nM (active)
Potency [3]: 29 nM (active) and 66.1 nM (active)
activity [5]: -7.12%
activity change, negative = inhibition [6]: -5.05%
activity [7]: -12.7%
activity [8]: -6.69%
Potency [4]: inactive

Cc1cc(C(N)=O)ccc1-n1c(CCC(=O)O)ccc1-c1ccc(-n2ccnc2)cc1
Potency [1]: 0.952 µM (active)
Potency [2]: inactive
Potency [3]: inactive
Potency [4]: inactive

Cc1[nH]c2ccccc2c1CCNC(=O)c1ccccc1F
Potency [1]: 21.3 µM (active)
Potency [2]: inactive
Potency [3]: inactive
Potency [4]: inactive

CC(=O)NC1=NN(C(C)=O)C(C)(c2ccccc2)S1 (stereo unspecified)
Potency [1]: inactive
Potency [2]: 4.59 µM (active)
Potency [3]: 4.09 µM (active)
Potency [4]: inactive

N#Cc1ccc2[nH]cc(CCCCN3CCN(c4ccc5oc(C(N)=O)cc5c4)CC3)c2c1
Potency [1]: 4.77 µM (active)
Potency [2]: 14.5 µM (active)
Potency [3]: 16.3 µM (active)
activity [5]: -8.1%
activity change, negative = inhibition [6]: -4.3%
activity [7]: -49.2%
activity [8]: -11.6%
Potency [4]: inactive

O=C(CC(c1ccccc1)c1ccccc1)N1CCN(C(c2ccccc2)c2ccccc2)CC1
Potency [1]: inactive
Potency [2]: 7.28 µM (active)
Potency [3]: 8.17 µM (active)
Potency [4]: inactive

CC(C)C(CO)Nc1nc(Nc2ccc(C(=O)O)c(Cl)c2)c2ncn(C(C)C)c2n1 (stereo unspecified)
Potency [1]: inactive
Potency [2]: inactive
Potency [3]: inactive
Potency [4]: inactive

Nc1nc(-n2cc(C(=O)O)c(=O)c3cc(F)c(N4CC(O)C4)c(Cl)c32)c(F)cc1F
Potency [1]: inactive
Potency [2]: inactive
Potency [3]: inactive
activity [5]: -21.4%
activity change, negative = inhibition [6]: 0.345%
activity [7]: -1.6%
activity [8]: -1.85%

Cc1ccc(Cc2c(C)nc3nc(SCC(=O)NCCN4CCNCC4)nn3c2C)cc1
Potency [1]: inactive
Potency [2]: inactive
Potency [3]: inactive
Potency [4]: inactive

O=C(O)c1ccccc1NCCc1ccccc1
Potency [1]: 11 µM (active)
Potency [2]: inactive
Potency [3]: inactive

O=C(O)CC1CCC(c2ccc(-c3ccc4nc(C(=O)NCc5ccc(OC(F)(F)F)cc5)cn4c3)cc2)CC1 (stereo unspecified)
Potency [1]: inactive
Potency [2]: inactive
Potency [3]: inactive
Potency [4]: inactive

Cc1ccc(S(=O)(=O)Cc2nc(-c3ccc(C(=O)NCc4cccnc4)cc3)oc2C)cc1
Potency [1]: inactive
Potency [2]: 0.0132 µM (active)
Potency [3]: 0.0186 µM (active)

CCOC(=O)CCN(C(=O)c1ccc2c(c1)nc(CNc1ccc(C(=N)N)cc1)n2C)c1ccccn1
Potency [1]: inactive
Potency [2]: inactive
Potency [3]: inactive
activity [5]: -3.92%
activity change, negative = inhibition [6]: 2.12%
activity [7]: -8.7%
activity [8]: 0.0478%
Potency [4]: inactive

Cc1ccccc1-n1c([C@H](C)Nc2nc(N)nc3nc[nH]c23)nc2cccc(C)c2c1=O
Potency [1]: 16.9 µM (active)
Potency [2]: 0.0649 µM (active)
Potency [3]: 0.411 µM (active)
Potency [4]: inactive

CC(C)(C)c1cc(Br)cc([C@H](CC(=O)O)NC(=O)CNC(=O)c2cc(O)cc(NC3=NCC(O)CN3)c2)c1 (stereo partly specified)
Potency [1]: inactive
Potency [2]: inactive
Potency [3]: inactive
Potency [4]: inactive

CN(C)C(=O)NC1CCC(CCN2CCN(c3cccc(Cl)c3Cl)CC2)CC1 (stereo unspecified)
Potency [1]: 12 µM (active)
activity change, negative = viability loss [2]: 3.61% [at 9.23 µM] (inactive)
activity change, negative = cell killing [3]: 2.1% [at 9.23 µM] (inactive)
Potency [4]: inactive

CCCCOC(=O)NC(=O)C1c2ccccc2Oc2ccccc21
Potency [1]: inactive
Potency [2]: inactive
Potency [3]: inactive
Potency [4]: inactive

C=CC(=O)Nc1cccc(Nc2nc(Nc3ccc(N4CCN(C(C)=O)CC4)cc3OC)ncc2C(F)(F)F)c1
Potency [1]: inactive
Potency [2]: 3.65 µM (active) and 4.17 µM (active)
Potency [3]: 2.9 µM (active)
Potency [4]: inactive

Cc1cccc(/C=N/Nc2cc(N3CCOCC3)n3nc(-c4ccncc4)cc3n2)c1
Potency [1]: 3.79 µM (active)
Potency [2]: 0.578 µM (active)
Potency [3]: 0.515 µM (active)
Potency [4]: inactive

O=C(O)Cc1ccc2oc(-c3ccc(NC(=O)/C=C/c4ccc(Br)cc4)c(F)c3)nc2c1
Potency [1]: inactive
Potency [2]: inactive
Potency [3]: inactive

Cc1c[nH]c2nccc(Oc3c(F)cc(Nc4cc(Cl)nc(N)n4)cc3F)c12
Potency [1]: 6.74 µM (active)
Potency [2]: 0.728 µM (active)
Potency [3]: 0.731 µM (active)
activity [5]: -14.6%
activity change, negative = inhibition [6]: 0%
activity [7]: -27.7%
activity [8]: -3.98%
Potency [4]: inactive

CC(C)S(=O)(=O)N[C@H]1CCOC[C@@H]1c1ccc(-c2ccc(C#N)s2)cc1
Potency [1]: 10.7 µM (active)
Potency [2]: inactive
Potency [3]: inactive
Potency [4]: inactive

CCN(Cc1cccnc1)C(=O)CN(c1ccc(OC)nc1)S(=O)(=O)c1ccccc1C
Potency [1]: inactive
Potency [2]: inactive
Potency [3]: inactive
Potency [4]: inactive

CCOCCn1nc(CC)c2nc(N3CCC(C(=O)O)CC3)nc(Nc3cc(C)ccn3)c21
Potency [1]: inactive
Potency [2]: inactive
Potency [3]: inactive
Potency [4]: inactive
